Test results reported in PubChem BioAssay AID463212 (Sanford-Burnham Center for Chemical Genomics, 2010).
The campaign covered roughly 330,000 compounds. About 4,400 (1.3%) were called active.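 The calls were made as follows: active = growth inhibition of the mutant yeast at or above 50%; inactive = the rest.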 Many of the other results were omitted from the sample, so actives are more common in it than they were.

Experiment: growth inhibition of tim23-1 ts yeast – luminescence, uHTS, primary screen (AID 463212);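 also: temperature-sensitive mutant grown at 25 °C; plate controls were DMSO-treated mutant yeast for no effect and medium wells lacking yeast for full effect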
Details: S. cerevisiae tim23-1 growth, BacTiter-Glo luminescence, 24 h; at 20 µM; active compounds read high

| SMILES | inhibition |
| --- | --- |
| CN(C(=O)CC(NC(=O)c1ccccc1)(c1ccccc1)c1ccccc1)c1ccccc1 | 51.5% (active) |
| CC(=O)Nc1cccc(C(=O)OCC(=O)c2ccc3c(c2)OCO3)c1 | 2.44% (inactive) |
| C/C(=N/NC(=O)CN1CCN(S(=O)(=O)c2ccc(Br)cc2)CC1)c1ccncc1 | 4.89% (inactive) |
| Cc1ccc(C(=O)NC23CC4CC(CC(C4)C2)C3)c(Cl)c1 | 20.2% (inactive) |
| CCCc1cc(=O)[nH]c(SCC(=O)N2C(C)CCCC2C)n1 (stereo unspecified) | 0.431% (inactive) |
| FC(F)(F)c1cccc(NC(=S)Nc2cccc(Cl)c2)c1 | 46.1% (inactive) |
| CCN(CC)C(=O)CSc1nc2ccccc2n1CC(=O)N1CCN(c2ccccc2OC)CC1 | 12.6% (inactive) |
| c1ccc2c(NCC3CCCO3)nc(-c3ccncc3)nc2c1 (stereo unspecified) | 13.1% (inactive) |
| Oc1c(Cl)cc(Cl)c(Cl)c1Cc1c(O)c(Cl)cc(Cl)c1Cl | 94.9% (active) |
| CCCCc1nccn1CCn1ccnc1CCCC | 2.76% (inactive) |
| CCc1ccc(NC(=O)Cn2nc(C)c([N+](=O)[O-])c2C)cc1 | 25.5% (inactive) |
| Cc1c(NC(=O)CCC2CCCCC2)cc(C(=O)N2CCOCC2)cc1[N+](=O)[O-] | 7.43% (inactive) |
| CCOc1cc(/C=C2\SC(N3CCCCC3)=NC2=O)ccc1O | 38.3% (inactive) |
| Cc1c(S(=O)(=O)NC(C)c2ccccc2)c(=O)n(C)c(=O)n1C (stereo unspecified) | 0.038% (inactive) |
| Cc1ccc2nc(N3CCN(C(=O)c4ccco4)CC3)sc2c1 | 26.4% (inactive) |
| Cc1ccc(-c2ccc(/C=N/NC(=O)CN3CCOCC3)o2)cc1[N+](=O)[O-] | 55.9% (active) |
| Cc1cc(C)cc(C(=O)OCC(=O)NCCNC(=O)COC(=O)c2cc(C)cc(C)c2)c1 | 2.3% (inactive) |
| N/C(=N\OC(=O)Nc1ccc(Cl)c(Cl)c1)c1ncc(C(F)(F)F)cc1Cl | 73.9% (active) |
| CCN=c1sc(C(=O)Nc2ccccc2)c(C)n1CC | -9.39% (inactive) |
| COc1cc(/C=N/NC(=O)CCc2n[nH]c(=O)[nH]c2=O)ccc1O | 5.73% (inactive) |
| Cc1ccc(NC(=O)c2nc[nH]c2C(=O)N2CCCCC2)c(C(=O)c2ccccc2)c1 | 6.29% (inactive) |
| CCOC(=O)c1c(N)nn(C(=O)c2ccccc2)c1-c1ccccc1 | 27% (inactive) |
| COC(=O)[C@@]1(C)[C@H]2C(=O)N(Cc3ccccc3)C(=O)[C@H]2[C@H]2CN=C(SCC3CC3)N21 | 28.2% (inactive) |
| O=C1C=C(c2cccc(Cl)c2)C[C@@H](c2ccc(F)cc2)C1 | 35.1% (inactive) |

| SMILES | inhibition |
| --- | --- |
| CN(c1ccc(OCC(=O)O)cc1)S(=O)(=O)c1ccc2ccccc2c1 | 3.8% (inactive) |
| C/C(=N\NC(=S)NCc1ccccc1)C1CCCCC1 | 22.7% (inactive) |
| O=C(Nc1nnc(C2CC2)s1)C1=NN(C2CCS(=O)(=O)C2)C(=O)CC1 (stereo unspecified) | 9.54% (inactive) |
| CSc1ccccc1NC(=O)c1cc(C2CC2)on1 | 15.5% (inactive) |
| Cc1ccc(Oc2nc(-c3ccccn3)nc3ccccc23)cc1 | 63.6% (active) |
| COc1cnc(-c2ccccn2)nc1Oc1ccc(C(C)(C)C)cc1 | 41.2% (inactive) |
| CCCCN1C(=O)CC(N2CCOCC2)C1=O (stereo unspecified) | -1.61% (inactive) |
| O=C(NC(Nc1nc2ccc([N+](=O)[O-])cc2s1)(C(F)(F)F)C(F)(F)F)c1ccccc1 | 80.5% (active) |
| O=C1OCCN1C(=O)[C@H]1[C@H](c2ccc(F)cc2)C(c2ccccc2)=NN1c1ccc(Br)cc1 | 41.6% (inactive) |
| COc1ccc(-c2cn[nH]c2-c2ccc(OC)cc2)cc1 | 47.7% (inactive) |
| O=C(COC(=O)c1ccc([N+](=O)[O-])cc1Cl)NC(=O)c1ccccc1 | -6.06% (inactive) |
| COC(=O)c1ccc(CNC(=O)c2ccc(S(=O)(=O)N3CCCCCC3)cc2)cc1 | 15.9% (inactive) |
| O=C(C[C@H]1C(=O)N(c2ccc(F)c(F)c2)C[C@@H]1Cc1ccccc1)Nc1ccccc1 | 13.5% (inactive) |
| O=C(Nc1nnc(CCOCCOCCc2nnc(NC(=O)c3ccco3)s2)s1)c1ccco1 | -4.68% (inactive) |
| COc1ccc(C(=O)Nc2cccc(NC(=O)c3ccc(OC)cc3OC)n2)c(OC)c1 | -26.2% (inactive) |
| N#Cc1ccc(C(c2ccc(C#N)cc2)n2cncn2)cc1 | 9.59% (inactive) |
| Cc1nn(CC(=O)NCc2ccccn2)c(C)c1[N+](=O)[O-] | 24.7% (inactive) |
| CC(=O)Oc1ccc(C(C)=O)c2c1OCCO2 | 5.79% (inactive) |
| O=C(N/N=C\c1cc(Br)c(Br)o1)C1COc2ccccc2O1 (stereo unspecified) | 50.2% (active) |
| CCCNC(=S)N1CCC(NC(=O)c2ccc(OC)cc2)CC1 | -9.98% (inactive) |
| CC(=O)Nc1ccc(S(=O)(=O)N2CCN(C(=O)c3ccccc3F)CC2)cc1 | 3.67% (inactive) |
| C[C@@H]1C(c2ccc(F)cc2)=NN(c2ccc(Br)cc2)[C@H]1C(=O)N1CCOC1=O | 61.2% (active) |
| COc1ccc(C(=O)COC(=O)c2ccc3ccccc3n2)cc1 | 40.7% (inactive) |
| Cc1ccc(OC(=O)c2c(C)nn(-c3ccccc3)c2C)cc1 | 23% (inactive) |

| SMILES | inhibition |
| --- | --- |
| Cn1nnc2cc(C(=O)NCCC3=CCCCC3)ccc21 | -1.3% (inactive) |
| Cc1nn(C)c(C)c1CN(C(=O)CCc1nnc(Cc2c[nH]c3ccccc23)o1)C(C)C | 20.5% (inactive) |
| COc1cccc(Oc2ccc(N)cc2)c1 | 8.39% (inactive) |
| O=c1c2ccccc2[nH]c(=S)n1CCN1CCC(=C(c2ccc(F)cc2)c2ccc(F)cc2)CC1 | 75.8% (active) |
| O=C(c1[nH]ncc1-c1ccc(Cl)cc1)C1CO1 (stereo unspecified) | 43.9% (inactive) |
| COc1cc(/C=C/C(=O)OCC(=O)NCCCc2ccccc2)ccc1O | 16.5% (inactive) |
| O=C(N[C@@H]1C/C=C\C[C@@H](CC(=O)N(CCO)Cc2ccccc2)C(=O)N[C@H](Cc2ccccc2)COC1=O)OCC1c2ccccc2-c2ccccc21 | 22.7% (inactive) |
| O=C1C(=O)N(CCCO)C(c2ccccc2)/C1=C(\O)c1ccc(Br)cc1 (stereo unspecified) | 6.61% (inactive) |
| COc1ccc(NC(C)=O)cc1NC(=O)CN1CCN(C2c3ccccc3-c3ccccc32)CC1 | 26.8% (inactive) |
| N#C/C(=C\c1ccc(O)c(O)c1)C(=O)NCc1ccccc1 | 12.3% (inactive) |
| O=C(NC1CCCC1)C(c1ccc(Cl)cc1)N(C(=O)c1csnn1)C1CC1 (stereo unspecified) | 11.6% (inactive) |
| O=C(c1cc(-c2ccc(O)cc2)on1)N1CCCc2ccccc21 | 54.2% (active) |
| CCS(=O)(=O)Nc1cccc(-c2cc(-c3ccccc3)c3cc(C)ccc3n2)c1 | 29.6% (inactive) |
| CC/C(O)=C1\C(=O)CC(C)(C)CC1=NCCc1nc2ccccc2[nH]1 | -7.57% (inactive) |
| COc1ccc(-c2cc(C)nc3nc(N)nn23)cc1 | 8.84% (inactive) |
| COc1ccc(/C(N)=N/OC(=O)Oc2ccccc2)cc1 | 14.8% (inactive) |
| CCc1ccc(C(=O)NC(=S)Nc2ccccc2N2CCOCC2)cc1 | 53.9% (active) |
| CC(C)(C)c1ccc(C(=O)N2CCC(C(=O)N3CCCCC3)CC2)cc1 | 13.5% (inactive) |
| CCCc1nc2c(c(=O)c3ccccc3n2C)c(=O)n1C1CCCCCC1 | 59.8% (active) |
| COc1ccccc1CNC(=O)C1Cc2ccccc2C(=O)O1 (stereo unspecified) | 17.7% (inactive) |
| S=C(NNC(=S)NC1CC2CCC1C2)NC1CC2C=CC1C2 (stereo unspecified) | 13.8% (inactive) |
| O=C(N/N=C/c1cccc(Br)c1)c1ccc(N2CCCC2=O)cc1 | 12.3% (inactive) |
| CC(=O)N1N=C(c2ccccc2)OC1c1cccnc1 (stereo unspecified) | 0.277% (inactive) |
| Cc1ccccc1N1CC(C(=O)Nc2ccc3c(c2)OCO3)CC1=O (stereo unspecified) | 2.96% (inactive) |

| SMILES | inhibition |
| --- | --- |
| Nc1nc2n(n1)C(c1ccco1)CC(c1ccc(Cl)c(Cl)c1)N2 (stereo unspecified) | 20.6% (inactive) |
| COc1ccc(N(CC(=O)Nc2cccc3ccccc23)S(C)(=O)=O)c(OC)c1 | 6.45% (inactive) |
| CCOC(=O)C1=C(C)N(C[C@@H]2CC[C@@H](Cc3ccc(-c4ccccc4)cc3)O2)C(=O)NC1c1ccc([N+](=O)[O-])cc1 (stereo partly specified) | 34.6% (inactive) |
| O=C(NCCCN1CCOCC1)c1cc(-c2cccc(O)c2)on1 | -0.573% (inactive) |
| O=C(Nc1ccc(Br)cn1)c1ccc([N+](=O)[O-])o1 | 43.4% (inactive) |
| CCOC(=O)N1CCN(CC(=O)n2c(C)c(C)c3ccccc32)CC1 | 30.5% (inactive) |
| Cn1c(=O)c(C(=O)Nc2ncccn2)c(O)c2ccccc21 | 60% (active) |
| COc1ccc(C(=O)CC(=O)c2ccc(C)cc2)c(O)c1 | 29.8% (inactive) |
| N#Cc1cccc(CSc2ncnc(N)n2)c1 | 10.7% (inactive) |
| O=C(Nc1cccc(-c2nc3ncccc3o2)c1)c1ccco1 | 4.7% (inactive) |
| CC(=O)N1CC(=O)N(CC(=O)Nc2ccc(Br)cc2)C1=S | 10.5% (inactive) |
| O=[N+]([O-])c1ccc2c(c1)Nc1nc3ccccc3nc1N2 | 59.9% (active) |
| CC(=O)Nc1sc2c(c1C(c1cccc(F)c1)N1CCN(CCO)CC1)CCCC2 (stereo unspecified) | 14.7% (inactive) |
| CC(C(=O)Nc1ccccc1-c1ccccc1)N1CCOCC1 (stereo unspecified) | 7.67% (inactive) |
| CCCCn1c(O)c(N=NC(=O)Cn2c(C(F)(F)F)nc3ccccc32)c2ccccc21 | -27.6% (inactive) |
| COc1ccc([N+](=O)[O-])cc1-c1nc2ccccc2nc1-c1ccccc1 | 36.6% (inactive) |
| Oc1ccccc1-c1cc(-c2ccc(Cl)cc2)n[nH]1 | 56.4% (active) |
| COc1cccc(NC(=O)COC(=O)CCOc2ccccc2OC)c1 | 8.9% (inactive) |
| O=C1[C@@H](c2ccccc2)[C@@H](c2ccccc2)N1c1cccnc1 | 70.3% (active) |
| O=C(NCc1ccccc1Cl)C1CCCO1 (stereo unspecified) | 3.86% (inactive) |
| C#CCOc1ccc(/C=C2/C(=O)ON=C2C)cc1OCC | 28.2% (inactive) |
| CCC(=O)Nc1nc(C)c(C(=O)Nc2cccc(Cl)c2)s1 | 57.9% (active) |
| Cc1cc(N2CCN(C)CC2)nc2ccc(NC(=S)N3CCOCC3)cc12 | 12.1% (inactive) |
| CC1(C)COC(c2cccn2Cc2ccccc2Cl)=N1 | 2.43% (inactive) |
